Test results as given in PubChem BioAssay AID463173 (ICCB-Longwood Screening Facility, Harvard Medical School, 2010).
The whole screen tested about 52,000 compounds, of which about 4,300 (8.3%) were called active. What follows is part of a selection rich in actives, with near analogues and random picks from the rest. Values without a mark were called inactive. Rule as the data show it: active = survival mostly below about 52% (no sharp cut-off); inactive = mostly above about 56%.

These compounds were tested on DeltatarO mutant (assay: growth inhibition of S. aureus wild type versus tarO mutant, primary screen, teichoic acid synthesis inhibitors, RN4220, OD600 (AID 463173)). Settings: OD600, 18 h, hits give low values, screened at 18.75 µg/mL (by protocol).

SMILES	survival
CCn1c2ccccc2c2cc(CN3CCN(Cc4ccccc4Cl)CC3)ccc21	-1% (active)
Cn1c(=O)[nH]c(=O)c2c1nc(N1CCOCC1)n2Cc1ccccc1	167%
CCSc1ncc(Cl)c(C(=O)N(Cc2ccccc2Cl)C2CCS(=O)(=O)C2)n1 (stereo unspecified)	83%
CC(Oc1ccccc1F)C(=O)N1CCC(c2nc3ccccc3o2)CC1 (stereo unspecified)	-1% (active)
CC(=O)c1ccc(NC(=O)CSc2nc(=O)n(Cc3ccccn3)c3c2CCC3)cc1	67%
COC(=O)CNc1cn[nH]c(=O)n1	92%
CC(C)(C)c1ccc(-c2nc3cc(NC(=O)c4cc5ccccc5o4)ccc3o2)cc1	71%
COc1cccc(CNc2sc3c(c2C(=O)Nc2ccc(OC)cc2OC)CCC3)c1	99%
CC(C)OC(=O)c1ccc(Cn2nnc3sc4c(c3c2=O)CCCC4)cc1	20% (active)
CCOc1cccc(NC(=O)CSc2ncc(-c3ccccc3)[nH]2)c1	49%
CCOC(=O)CNC(=O)Nc1cc(C(=O)NCc2cccc(F)c2)ccc1N1CCCC1	74%
Cc1ccccc1NC(=O)Cn1c(=O)n(CCC(=O)NCc2ccc3c(c2)OCO3)c(=O)c2sccc21	150%
CCOc1ccc(-c2cc(C(=O)NCCc3ccc(OC)c(OC)c3)[nH]n2)cc1	77%
Cc1ccc(-n2c(=O)c3ccc(C(=O)NCc4ccco4)cc3n(CC(=O)Nc3ccc(C)c(F)c3)c2=O)cc1	84%
O=C(CCn1c(=O)c2sccc2n(Cc2ccccc2F)c1=O)NCc1ccc2c(c1)OCO2	84% (active)
COc1ccc(CCNC(=O)CSc2nc3ccccc3nc2Cc2ccc(Cl)cc2)cc1OC	37% (active)
Cc1ccc2[nH]c3c(=O)n(CC(=O)N(CCN(C)C)Cc4ccccc4)ncc3c2c1	97%
CCC(=O)N1CCc2cc(Br)cc(S(=O)(=O)CCC(=O)Nc3ccccc3C)c21	87%
CCCOc1ccc(CC2C(=O)Nc3ccc(Br)cc32)cc1 (stereo unspecified)	0% (active)
Cc1ccccc1C(=O)Nc1nnc(S(=O)(=O)N2CCCc3ccccc32)s1	96%
CCCC(c1nnnn1Cc1ccccc1)N1CCN(c2ccccc2)CC1 (stereo unspecified)	42% (active)
O=C(Nc1ccc(Cl)cc1)N1CCC(c2ccccc2)C1 (stereo unspecified)	67%
CCOc1ccc(CNC(=O)C2Cc3ccccc3N2C(=O)CC)cc1OC (stereo unspecified)	78%

SMILES	survival
CCOc1ccc(CNC(=O)C2CCN(S(=O)(=O)c3cn(C)cn3)CC2)cc1	99%
CCC(=O)/C=C1/Sc2ccc(C)cc2N1CC	97%
O=C(CCn1c(=O)c2sccc2n(Cc2cccc(F)c2)c1=O)NCc1ccc2c(c1)OCO2	97%
COc1cc(OC)c(NC(=O)C(C)n2nc(-c3ccc(C)cc3)c3c(c2=O)CCCC3)cc1Cl (stereo unspecified)	39% (active)
CC(Sc1ncc(S(=O)(=O)c2ccc(C(C)C)cc2)c(N)n1)C(=O)Nc1ccccc1 (stereo unspecified)	60%
Cc1ccc(S(=O)(=O)c2cn(CC(=O)Nc3ccc4c(c3)OCO4)c3ccc(F)cc3c2=O)cc1	69%
COc1ccc(S(=O)(=O)c2cn(C)c3cc(N4CCCCCC4)c(F)cc3c2=O)cc1	86%
CCOc1c(Br)cc(C2CC(=O)Nc3cc4c(cc32)OCO4)cc1OC (stereo unspecified)	127%
Cc1ccc(NC(=O)C2CCCN2S(=O)(=O)c2ccc3nc(-c4ccccc4)[nH]c3c2)cc1F (stereo unspecified)	71%
COc1ccc(OCC(=O)Nc2ccc(N3CCN(S(C)(=O)=O)CC3)cc2)cc1	97%
c1ccc2c(c1)[nH]c1c(N3CCOCC3)ncnc12	68%
CCOc1ccc(CNC(=O)Cn2nc(C)n3cccc3c2=O)cc1	101%
COc1cc(SC)ccc1C(=O)NCc1ccccc1	95%
CCOc1ccc(C(=O)Nc2nc(-c3ccc(Br)cc3)ns2)cc1	76%
Cc1nn(-c2ccccc2)c2sc(C(=O)N(CC(=O)NC3CCCC3)C3CC3)cc12	78%
Cc1cccc(NC(=O)c2c(C)oc3ncn(CC(C)C)c(=O)c23)n1	72%
COc1cc(Nc2ncnc3onc(-c4ccc(Cl)cc4)c23)cc(OC)c1	94%
COc1ccc(-n2c(/C=C/c3cc(OC)c(OC)cc3OC)nc3cc4ccccc4cc3c2=O)cc1Cl	115%
O=C(c1ccc(F)cc1F)N1CCC(c2nc(-c3ccc(S(=O)(=O)N4CCCC4)cc3)no2)CC1	97%
O=c1c2nncn2ccn1-c1ccc(F)c(F)c1	90%
CCOC(=O)c1ccc(NC(=O)C(C)N(c2ccc(OCC)cc2)S(C)(=O)=O)cc1 (stereo unspecified)	62%
CCOCN(C(=O)Cn1c(COC)nc2ccccc21)c1c(C)cccc1CC	95%
COc1ccc(N2CCN(C(=O)c3ccc4c(c3)N(Cc3cccc(Cl)c3)C(=O)c3ccccc3S4(=O)=O)CC2)cc1	83%

SMILES	survival
O=C(CCCSc1nc(-c2ccco2)cc(C(F)(F)F)n1)Nn1cnnc1	72%
CCOc1ccc(OCC)c(NS(=O)(=O)c2ccc3[nH]c(=O)ccc3c2)c1	8% (active)
Cc1ccccc1NS(=O)(=O)c1nnc(NC(=O)c2ccc(Cl)cc2)s1	41% (active)
COc1cc(-c2nc3nc[nH]n3c2Nc2ccc(C(C)C)cc2)ccc1O	70%
COc1ccc(CNC(=O)c2cccc(-n3cnc4cccnc43)c2C)cc1	90%
Cc1ccc(NC(=O)c2cnn(-c3ccc(C)c(C)c3)c2C2CCN(C(=O)OC(C)(C)C)CC2)c(C)c1	109%
Cc1cccc(N2CCN(C(=O)C3CCN(C(=O)c4cc5sccc5n4C)CC3)CC2)c1C	53%
Nc1c(C(=O)Nc2ccc(C(=O)O)cc2)sc2nc3c(cc12)CCCC3	42% (active)
Cc1cc(C)c(S(=O)(=O)NCC(c2ccco2)S(=O)(=O)c2ccccc2)c(C)c1 (stereo unspecified)	99%
COc1ccc(-c2nnc(SCC(=O)Nc3cccc(Cl)c3C)nc2-c2ccc(OC)cc2)cc1	89%
Cc1ccc(CNC(=O)Cn2c(=O)ccc3cc(S(=O)(=O)N4CCCC4)ccc32)cc1	92%
COc1ccc2sc(N3C(=O)C4CC=C(C)CC4C3=O)nc2c1 (stereo unspecified)	103%
CS(=O)(=O)N1CCC(c2nc3c(nnn3Cc3ccc(F)cc3)c(=O)[nH]2)CC1	102%
COc1ccc(N2C(=O)CS(=O)(=O)C23C(=O)N(Cc2c(F)cccc2Cl)c2ccccc23)cc1 (stereo unspecified)	86%
CCc1cccc(NC(=O)CCS(=O)(=O)c2cc(Br)cc3c2N(C(C)=O)CC3)c1	144%
Clc1ccc(NC2CCCCC2)nn1	66% (active)
CCc1nnc(NC(=O)c2c(O)c3ccccc3n(C)c2=O)s1	-1% (active)
Cc1cccc2sc(N(Cc3cccnc3)C(=O)CCS(=O)(=O)c3ccccc3)nc12	89%
Cc1ccccc1-c1nn2c(=O)cc(CN3CCN(C(=O)c4ccc(C(C)(C)C)cc4)CC3)nc2s1	97%
CCc1ccc(NC(=O)c2ccc3c(O)c(S(=O)(=O)c4ccc(Cl)cc4)c(=O)[nH]c3c2)cc1	75%
CCc1ccc(CNC(=O)CCCN2C(=O)CCn3nc(-c4cccn4C)cc32)cc1	72%
CN1C(=O)Cc2cc(S(=O)(=O)N3CCN(c4cccc(C(F)(F)F)c4)CC3)ccc21	116%
CCc1ccc(N=C2NC(=O)CC(C(=O)Nc3ccc(OC)cc3)S2)cc1 (stereo unspecified)	87%

SMILES	survival
Cc1cccc(C(=O)Nc2ccc3nc(SCC(=O)N4CCCC4)sc3c2)c1	58%
COc1ccc(C2c3c(oc4ccc(F)cc4c3=O)C(=O)N2Cc2ccc3c(c2)OCO3)cc1 (stereo unspecified)	59%
CCC1CN(C(=O)Nc2cccc3c2CCCC3)c2cc(Cl)ccc2O1 (stereo unspecified)	44% (active)
COc1ccc2c(c1)c1c(c(=O)n(-c3ccc(F)c(Cl)c3)c(=O)n1CC(N)=O)n2C	96%
O=C(NCCCN1CCCCC1)c1sc2ncccc2c1-n1cccc1	92%
Cn1ncc(C(=O)N2CCN(c3ccccc3F)CC2)c1C1CCN(C(=O)OC(C)(C)C)CC1	71%
Cc1ccn2c(Nc3ccccc3C)c(-c3ccccc3)nc2c1	0% (active)
Cc1ccc(OCCSc2nnc(-c3cccs3)o2)cc1	53%
COc1ccc(Cn2ccc3nc(C)c(C(=O)N4CCN(c5ccccc5F)CC4)cc3c2=O)cc1	63%
CC(=O)Nc1ccc(-c2cn(CC(=O)NN)cn2)cc1	111%
CC(=O)c1ccc(NC(=O)C2CCCN(S(=O)(=O)c3ccc4c(c3)CCCN4C(C)=O)C2)cc1 (stereo unspecified)	93%
CCCn1cc(S(=O)(=O)c2cc(C)ccc2C)c(=O)c2cc(F)c(N3CCN(CC)CC3)cc21	80%
Cc1c(C(=O)Nc2ccccc2)sc2nc(-c3cc4cc(Cl)ccc4oc3=O)[nH]c(=O)c12	45% (active)
CCC(C)NC(=O)CSc1nc(-c2ccc(F)cc2)cc(C(F)(F)F)n1 (stereo unspecified)	86%
N#CCN(CC#N)C(=O)c1cc(-c2ccccc2)nc2ccccc12	89%
CCC(C)NC(=O)CSc1nc2cc3c(cc2c(=O)n1CCCCCC(=O)NCc1ccc2c(c1)OCO2)OCO3 (stereo unspecified)	84%
Cc1ccc(-c2nc3ccccn3c2Nc2ccccc2C)s1	21% (active)
CCN1CCN(c2nc3c(S(=O)(=O)c4ccc(C)cc4)nnn3c3ccsc23)CC1	65%
COc1ccccc1CNC(=O)C1CCN(S(=O)(=O)c2c(C)noc2/C=C/c2c(C)cc(C)cc2C)CC1	79%
COc1ccc(CCNC(=O)CCCn2c(=O)c3cccn3c3ccccc32)cc1OC	61%
CCc1ccccc1NC(=O)N1CCC(CN2CCc3ccccc3C2)CC1	76%
O=C(NCc1ccc2c(c1)CCN2C(=O)c1ccc(Cl)cc1)c1ccco1	80%
